Laboratory results reported in PubChem BioAssay.
The source made the active and inactive calls. Unless noted, no rule for the calls is given here.

Tests used:
[1] = HepG2 liver cancer cell viability effects, profiling panel, resazurin fluorescence, 24 h, PK04 Diversity Set (AID 1172); conditions: higher = more signal; also: test concentration not given here
[2] = basal S. cerevisiae growth modulation, no modifier, primary screen, OD600, strain BY4716, 24 h, basal condition (AID 1173); conditions: OD600, 24 h, higher = more signal, called active from +8 up or from −8 down
[3] = MM1S myeloma cell viability, profiling panel, resazurin fluorescence, basal, 24 h, PK04 Diversity Set (AID 1174); conditions: higher = more signal, called active from +8 up or from −8 down;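 also: MM1S multiple myeloma cell line; test concentration not given here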
[4] = target: Dihydroorotate dehydrogenase (quinone), mitochondrial (Plasmodium falciparum (isolate 3D7)) (UniProt Q08210); assay: PfDHODH enzyme inhibitors, primary screen, biochemical, C-terminal His tag, absorbance 600 nm (AID 1175); conditions: DCIP absorbance 600 nm, higher = more signal, called active from +8 up or from −8 down;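 also: recombinant parasite enzyme with a five histidine tag at its C terminus; test concentration not given here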
Dihydroorotate dehydrogenase (quinone), mitochondrial (Plasmodium falciparum (isolate 3D7)), sequence (Q08210 whole entry, looked up): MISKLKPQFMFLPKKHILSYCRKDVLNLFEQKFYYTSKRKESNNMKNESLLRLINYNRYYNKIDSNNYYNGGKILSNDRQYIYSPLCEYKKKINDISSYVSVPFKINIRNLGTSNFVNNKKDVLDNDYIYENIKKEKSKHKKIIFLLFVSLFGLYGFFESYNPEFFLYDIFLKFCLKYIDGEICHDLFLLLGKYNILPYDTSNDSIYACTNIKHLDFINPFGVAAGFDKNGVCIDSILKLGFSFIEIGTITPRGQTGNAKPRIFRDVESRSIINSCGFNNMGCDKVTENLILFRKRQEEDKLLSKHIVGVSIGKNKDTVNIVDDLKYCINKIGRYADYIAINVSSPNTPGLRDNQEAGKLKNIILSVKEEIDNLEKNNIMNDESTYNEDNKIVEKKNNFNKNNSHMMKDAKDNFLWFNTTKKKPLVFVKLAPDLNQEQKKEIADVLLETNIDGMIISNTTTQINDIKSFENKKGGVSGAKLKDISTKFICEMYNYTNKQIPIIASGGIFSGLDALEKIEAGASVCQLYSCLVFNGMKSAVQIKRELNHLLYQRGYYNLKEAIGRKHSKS

[5] = P. aeruginosa biofilm formation inhibitors, primary screen, strain PAO1, LB-PBS medium, absorbance 600 nm (AID 1176); also: test concentration not given here; conditions: P. aeruginosa PAO1 growth/biofilm, A600, 12 h; higher = more signal
[6] = S. cerevisiae RM11-1a growth modifiers, primary screen, strain RM11-1a, OD600, basal, 24 h (AID 1177); conditions: OD600, 24 h, higher = more signal, called active from +8 up or from −8 down;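 also: cultures grown under basal conditions with no added stressor; test concentration not given here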
[7] = E. coli acrAB mutant growth effects, primary screen, E. coli filamentation inducers, strain DRC39, OD650, 24 h (AID 1178); conditions: higher = more signal, called active from +8 up or from −8 down;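 also: growth measured as culture turbidity by optical density at 650 nm; test concentration not given here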
[8] = E. coli acrAB mutant growth effects, primary screen, E. coli filamentation inducers, strain DRC39, OD650, 48 h (AID 1179);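 also: screen aims at cell division blockers that make cells filament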; conditions: E. coli DRC39 delta-acrAB growth, higher = more signal, called active from +8 up or from −8 down
[9] = RPMI8226 myeloma cell viability, profiling panel, resazurin fluorescence, basal, 24 h, PK04 Diversity Set (AID 1180); conditions: higher = more signal;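 also: RPMI8826 multiple myeloma cell line at 5000 cells per well; test concentration not given here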
[10] = target: E3 ubiquitin-protein ligase XIAP (Homo sapiens) (UniProt P98170); assay: XIAP binders, primary screen, biophysical, small-molecule microarray, fluorescence 635 nm (AID 1181); conditions: small-molecule microarray binding, higher = more signal;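 also: score merges 667 nm emission and signal to noise over triplicate slides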
E3 ubiquitin-protein ligase XIAP (Homo sapiens), sequence (P98170 whole entry, looked up): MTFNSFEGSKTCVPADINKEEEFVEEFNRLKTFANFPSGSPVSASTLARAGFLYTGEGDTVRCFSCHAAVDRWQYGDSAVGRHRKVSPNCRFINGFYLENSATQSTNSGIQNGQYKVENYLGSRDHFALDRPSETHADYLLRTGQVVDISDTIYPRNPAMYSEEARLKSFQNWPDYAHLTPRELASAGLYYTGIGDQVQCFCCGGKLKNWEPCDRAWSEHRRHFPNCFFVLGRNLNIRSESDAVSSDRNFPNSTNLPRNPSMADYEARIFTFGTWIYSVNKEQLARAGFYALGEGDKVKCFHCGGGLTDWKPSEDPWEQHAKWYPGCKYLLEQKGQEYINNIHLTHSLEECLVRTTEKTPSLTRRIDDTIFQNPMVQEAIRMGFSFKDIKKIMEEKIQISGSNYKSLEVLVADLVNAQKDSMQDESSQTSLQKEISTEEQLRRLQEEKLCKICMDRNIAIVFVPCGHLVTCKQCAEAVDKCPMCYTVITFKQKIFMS

| SMILES | z-score [1] | z-score [2] | z-score [3] | composite z-score [4] | z-score [5] | z-score [6] | z-score [7] | z-score [8] | z-score [9] | composite z-score [10] |
| --- | --- | --- | --- | --- | --- | --- | --- | --- | --- | --- |
| Cc1ccc(S(=O)(=O)N2[C@@H](c3ccccc3)C(C(=O)O)=CC[C@H]2c2ccc(F)cc2)cc1 | 0.0445 | -0.93 (inactive) | -0.3 (inactive) | -0.667 (inactive) | 0.244 (inactive) | -0.069 (inactive) | -0.0944 (inactive) | 0.0973 (inactive) | -0.858 | 0.142 |
| C=C(CCCC)/C(=C/C[C@@H](OC(C)=O)c1cccc(OCCO)c1)c1cc(C(=O)OC)ccc1OC | 0.978 | 1.12 (inactive) | 0.0348 (inactive) | -0.943 (inactive) | 0.0599 (inactive) | 0.523 (inactive) | 0.508 (inactive) | 0.583 (inactive) | 0.1 | -0.0447 |
| C=C(CCCC)C(=O)CC[C@H](OC(=O)c1ccccc1-c1ccccc1C(=O)O)c1cccc(OCCO)c1 | -1.01 | -1.21 (inactive) | -0.821 (inactive) | -0.347 (inactive) | 1.09 (inactive) | 0.0742 (inactive) | -0.778 (inactive) | -0.689 (inactive) | -0.432 | -0.138 |
| O=C1O[C@H](c2ccccc2)[C@H](c2ccccc2)N2[C@H]1[C@@H](C(=O)Nc1nc3ccccc3s1)[C@]1(C(=O)Nc3ccccc31)[C@H]2c1ccccc1OCCO | 0.551 | 0.448 (inactive) | -1.93 (inactive) | 0.386 (inactive) | 2.76 (inactive) | 2.72 (inactive) | -0.0179 (inactive) | -0.145 (inactive) | -3.31 | -0.128 |
| COC(=O)[C@@]1(Cc2ccc(OC)cc2)[C@H]2c3cc(C(=O)N(C)C)n(Cc4c(CO)[nH]cc(C)c4=O)c3C[C@H]2CN1C(=O)c1ccccc1 | -0.548 | -0.0117 (inactive) | -1.06 (inactive) | -0.501 (inactive) | 0.371 (inactive) | -0.463 (inactive) | -0.897 (inactive) | -0.542 (inactive) | -0.717 | -0.127 |
| O=C(NC1CC1)[C@@H]1c2ccccc2C(=O)N(C2CCCCC2)[C@H]1c1ccc(CO)cc1 | -0.358 | 0.678 (inactive) | -1.27 (inactive) | -0.245 (inactive) | 0.292 (inactive) | -0.456 (inactive) | -0.185 (inactive) | 0.138 (inactive) | -0.166 | -0.323 |
| O=C1NC(=O)C2C1C=CC(C(O)C1CCCCC1)N2Nc1ccccn1 (stereo not given) | -0.864 | 0.876 (inactive) | -1.27 (inactive) | 0.583 (inactive) | 2.68 (inactive) | 0.209 (inactive) | -1.02 (inactive) | -0.286 (inactive) | -1.33 | -0.0663 |
| COc1ccc([Si](C)(C)[C@H]2[C@H](CC(=O)N(CCO)Cc3ccccc3)O[C@@]3(C(=O)N(Cc4cccc(N5CCCCC5=O)c4)c4ccccc43)[C@@H]2C)cc1 | -0.415 | -0.0548 (inactive) | -2.35 (inactive) | -1.02 (inactive) | 1.77 (inactive) | 1.45 (inactive) | 0.72 (inactive) | 0.832 (inactive) | -3.16 | -0.0559 |
| O=C1NC(=O)C2C1C=CC(C(O)C(O)CO)N2Nc1ccccn1 (stereo not given) | -0.908 | 0.802 (inactive) | -0.872 (inactive) | -0.683 (inactive) | 1.11 (inactive) | -0.645 (inactive) | -0.0259 (inactive) | 0.61 (inactive) | -0.885 | -0.195 |
| [N-]=[N+]=NCc1ccccc1[C@H]1OC(c2ccc(OCCCO)cc2)=N[C@@]1(Cc1ccccc1N=[N+]=[N-])C(=O)O | 0.539 | -4.15 (inactive) | 0.119 (inactive) | -0.862 (inactive) | 0.535 (inactive) | -0.123 (inactive) | -0.539 (inactive) | -0.779 (inactive) | -0.0412 | 0.166 |
| CC(C)[Si](C#Cc1ccccc1)(O[C@H](c1ccccc1)c1cn(Cc2ccccc2)nn1)C(C)C | -0.001 | -16.7 (active) | 0.141 (inactive) | -1.03 (inactive) | -0.571 (inactive) | -0.282 (inactive) | 1.67 (inactive) | 0.79 (inactive) | 0.253 | -0.516 |
| O=C(c1ccccc1)N1Cc2ccccc2C[C@@]2(N=C(c3ccc(OCCCO)cc3)O[C@H]2c2ccccc2)C1=O | -1.51 | 0.728 (inactive) | -3.22 (inactive) | 0.23 (inactive) | 1.49 (inactive) | 1.39 (inactive) | 0.0557 (inactive) | -0.469 (inactive) | -3.73 | 0.0797 |
| O=C1c2ccccc2[C@@]2(Cc3ccccc3N(CC(F)(F)F)C2=O)[C@H](c2ccc(CO)cc2)N1Cc1ccccc1 | -0.584 | 0.714 (inactive) | -0.0925 (inactive) | -17.8 (active) | 0.118 (inactive) | -0.224 (inactive) | 0.117 (inactive) | -1.66 (inactive) | -0.341 | -0.231 |
